High-throughput results (PubChem BioAssay)
Only some compounds are listed: those with a hit (about 2.2% of all), similar ones and a draw of the others.
TWEAK-Fn14 inh: inhibitors of TWEAK-Fn14 interaction signaling; actives 2% (n = 360,000); inhibition, % at 10 µM; TWEAK-stimulated Fn14 reporter cells, luciferase luminescence, 8 h; AID 1159606; in the data active = inhibition above about 50%
HSP90 refold inh: blocks HSP90-mediated luciferase refolding in reticulocyte lysate | Rabbit reticulocyte lysate, luciferase refolding luminescence, 3 h | inhibition, % at 5.6 µM | actives 0.91% (n = 290,000) | AID 1789;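 active = inhibition above the screen-wide mean plus 3 SD, computed separately per campaign, cut at about 16% in these data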;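 also: inhibitors lower the luminescence because luciferase stays unfolded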
TROY signal inh: blocks TROY-dependent signaling in reporter cells | actives 0.98% (n = 360,000) | inhibition, % at 10 µM | Q293 LMP1-TROYcd NF-kB luciferase reporter, 4 h;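 active = compounds whose plate-normalised and pattern-corrected inhibition of the luciferase reporter signal at the single screening dose is 50% or more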
LGR2 inh: Drosophila LGR2 receptor signaling inhibition | HEK293 LGR2, CRE-luciferase, bursicon-stimulated, 4 h | inhibition, % at 9.99 µM | actives 0.35% (n = 380,000);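 active = drop in luminescence signal, shown as inhibition above about 50% in the replicate tests, limit read from the data, passing the limit was not always enough; inconclusive = probably only some replicates passing the limit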;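 also: agonist challenge used bursicon conditioned medium at about half maximal strength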
Hits are given with their value; 0 = inactive; ? = inconclusive; - = no result given.

SMILES	TWEAK-Fn14 inh	HSP90 refold inh	TROY signal inh	LGR2 inh
CC1CSc2ccccc2NC1=S (stereo not drawn)	0	0	0	-
c1ccc(N2CCN(c3nc4cc5c(cc4s3)OCCO5)CC2)cc1	0	0	0	-
O=C(COC(=O)c1cc([N+](=O)[O-])ccc1Cl)NC1CCCC1	0	0	0	0
COc1cccc(-n2nc(C(N)=O)c(O)cc2=O)c1	0	0	0	0
COc1cccc(-n2nc(C#N)c(Cl)cc2=O)c1	0	0	83	103
C[C@H](CO)N1C[C@H](C)[C@@H](CN(C)S(=O)(=O)c2ccccc2)Oc2ccc(NC(=O)c3ccncc3)cc2CC1=O	-	-	-	0
COc1ccccc1N(CC(=O)Nc1cccc(C(F)(F)F)c1)S(C)(=O)=O	0	0	0	0
CCC(=O)N1[C@@H]2CN(C(=O)c3cccc(OC)c3)c3ccccc3[C@@H]2[C@@H]1CO	-	-	-	0
C[C@H](CO)N1C[C@H](C)[C@H](CN(C)Cc2ccccn2)Oc2ncc(C3=CCCC3)cc2C1=O	-	-	-	0
CN(Cc1ccc(OC(F)F)cc1)C(=O)c1cccc(S(=O)(=O)N2CCN(c3ccccc3)CC2)c1	73	-	0	0
CCOC(=O)c1ccc(NC(=O)C2CCCN(S(=O)(=O)c3ccc(F)cc3)C2)cc1 (stereo not drawn)	58	0	0	-
O=C(O)CCc1c(C(=O)O)[nH]c2ccccc12	68.9	0	-	0
COc1ccc(C(=O)Nc2ccccc2C(N)=O)cc1	0	0	0	0
CCc1nc(Nc2ccc3c(c2)OCCO3)c2oc3ccccc3c2n1	78.7	0	0	-
Cc1nc(Nc2nc(-c3ccccc3)cc(=O)[nH]2)nc2ccccc12	0	0	0	63
NC(=O)c1cc([N+](=O)[O-])ccc1NCc1ccc(N)cc1	84	-	67	0
Cc1ccc(C2/C(=C(\O)c3cnn(-c4ccccc4)c3C)C(=O)C(=O)N2CCN(C)C)o1 (stereo not drawn)	0	0	0	-
N#C/C(=C(/O)COC(=O)CCC1CCCCC1)c1nc2ccccc2[nH]1	89	0	0	-
O=C(Nc1cnc2ccccc2c1)c1ccco1	57	0	0	-
CNC(=O)COC(=O)c1cc(F)c(F)cc1Cl	87.3	0	0	-
CNC(=O)C[C@H]1CC[C@@H]2[C@H](COc3ccc(NC(=O)Cc4cccs4)cc3C(=O)N2C)O1	-	-	-	0
CN1c2ccc(-c3ccccc3)cc2[C@H]2[C@H](CCN2C(=O)c2ccncc2)[C@H]1CO	-	-	-	0
CCOC(=O)c1sc(NC(=O)c2cc(-c3ccccc3C)nc3ccccc23)c(C#N)c1C	63.2	0	68.5	-
O=S(=O)(NCC[C@@H]1CC[C@H](NS(=O)(=O)c2cccc(Cl)c2)[C@@H](CO)O1)c1cccc(F)c1	-	-	-	0
COc1cccc(Cn2cccc(NC(=O)Nc3ccccc3C)c2=O)c1	0	0	0	0
SMILES	TWEAK-Fn14 inh	HSP90 refold inh	TROY signal inh	LGR2 inh
CCCCCc1ccc(-c2ccc(/C=C/C(=O)O)cc2)nc1	60	0	0	0
CN(c1ccccc1)c1ccc(/C=C(/CCC(=O)O)c2nc3ccccc3s2)cc1[N+](=O)[O-]	0	-	57	0
CCCc1cc(C(=O)Nc2sc3c(c2C#N)CCC3)no1	99.9	0	0	0
CCCCCCc1cc2cc(C(=O)OCC)c(=O)oc2cc1O	0	0	0	0
COC(=O)c1ccc(Nc2cc(C)nc3ccc(C)cc23)cc1	0	0	0	73.9
Cc1ccc(S(=O)(=O)CC(CN2CCCCC2)N2CCCCC2)cc1 (stereo not drawn)	0	0	0	0
COC(=O)C1=C(C)N(c2ccc(Cl)cc2)/C(=C/c2ccc(O)cc2)C1=O	57	0	0	0
COc1ccccc1NC(=O)COc1ccc(/C=N/NC(=O)CSCc2ccc(Cl)cc2)cc1	0	0	51	-
CCc1nnc2n1N=C(c1ccc(-c3ccc(Cl)cc3Cl)o1)CS2	-	0	-	-
CC(/C=N\N1CCN(c2ccc(Cl)cc2)CC1)=C\c1ccccc1	0	0	62	0
C[C@@H]1CN([C@@H](C)CO)C(=O)c2cccc(NC(=O)c3ccc(-c4nccs4)cc3)c2O[C@H]1CN(C)C	-	-	-	0
CCN(c1ccccc1)S(=O)(=O)c1cc(C(=O)Nc2ccc(Br)cc2)ccc1F	78	0	0	0
O=C(Nc1nc(-c2ccco2)c(-c2ccco2)s1)C1CC(=O)N(c2ccc3c(c2)OCCO3)C1 (stereo not drawn)	81	0	0	-
Nn1cc(-c2ccccc2)nc1SCC(=O)NCCc1ccccc1	0	0	0	0
C[C@H]1CCCCO[C@@H](CN(C)Cc2ccc3c(c2)OCO3)[C@@H](C)CN([C@@H](C)CO)C(=O)c2cc(NC(=O)CCC(F)(F)F)ccc2O1	-	-	-	0
CC(C)Cc1nc2oc3c(Cl)ncnc3c2c2c1CCCC2	0	0	73	0
C[C@@H]1CCCCO[C@@H](CN(C)CC2CC2)[C@@H](C)CN([C@H](C)CO)C(=O)c2cc(NS(=O)(=O)c3cccs3)ccc2O1	-	-	-	0
COc1cccc(CNc2nc3cc(-c4ccccc4)sc3c(=O)n2C)c1OC	63	-	0	0
O=C(CCN1CCCCC1)NCC[C@H]1CC[C@H](NC(=O)Nc2ccc(F)cc2)[C@@H](CO)O1	-	-	-	0
CCc1cccc(CC)c1NC(=O)C1CC(=O)N(c2ccc3c(c2)OCCO3)C1 (stereo not drawn)	69	0	0	-
CC(C)CC(=O)NCCNC(=O)c1cc(OCC(F)(F)F)ccc1OCC(F)(F)F	76	0	-	-
COc1ccc(N=C(C)C2C(=O)c3ccccc3C2=O)cc1	64	-	0	-
CCOC(=O)c1cn2nc(Oc3ccc(C)cc3)ccc2n1	0	0	0	0
COc1ccc(S(=O)(=O)N2CCCC(C(=O)NCc3ccco3)C2)cc1Cl (stereo not drawn)	86	0	0	0
O=C1CC(C(=O)N2CCCc3ccccc32)CN1c1ccc(F)cc1 (stereo not drawn)	61	0	0	0
SMILES	TWEAK-Fn14 inh	HSP90 refold inh	TROY signal inh	LGR2 inh
CC(=O)c1cccc(NC(=O)C2Cc3c(-c4ccccc4Oc4ccccc4)ccnc3O2)c1 (stereo not drawn)	51	-	0	0
COc1ccccc1CNc1nc2cc(-c3ccc(OC)c(OC)c3)sc2c(=O)n1C	77	-	0	0
Cc1noc(C)c1S(=O)(=O)Nc1ccc2c(c1)C(=O)N([C@@H](C)CO)C[C@@H](C)[C@@H](CN(C)Cc1ccncc1)OCCCC[C@@H](C)O2	-	-	-	0
O=c1[nH]c(-c2ccccn2)nc2sc(-c3ccccc3)cc12	100	0	0	0
CCCc1cn(CC[C@@H]2CC[C@H](NC(=O)C3CCC3)[C@@H](CO)O2)nn1	-	-	-	0
CC1CCc2nc(NC(=O)c3ccc(S(=O)(=O)N4CCCc5ccccc54)cc3)sc2C1 (stereo not drawn)	55	0	0	-
CN1c2ccc(C3=CCCCC3)cc2[C@@H]2[C@@H](CCN2C(=O)NC2CCCC2)[C@H]1CO	-	-	-	0
COc1cc(OC)nc(-n2ncc(Br)c(Br)c2=O)n1	103	0	63	103
O=c1cc(-c2ccc(O)c(O)c2)oc2ccc3ccccc3c12	92.0	-	78.1	0
C/C(N)=C(/C#N)C(=O)CSc1nnc(-c2ccccc2Br)o1	73.5	0	0	0
COc1ccc(C[C@H]2CCn3cc(nn3)COC[C@H](C(C)C)NC2=O)cc1	-	-	-	0
Cc1ccc(Nc2ncnc3c2oc2ccccc23)cc1	0	0	0	0
